# Sampled rows, rich in hits. Any-hit rate of the full collection: about 11%.
# L3MBTL1 block – L3MBTL1 (human) inhibition; AlphaScreen L3MBTL1–H3K9me1 peptide binding; hit rate 0.66% among 230,000; Potency, µM (titrated, usually from 57.1 µM), for the others: at the highest dose activity, negative = inhibition, usual class: inhibitors; Q9Y468; also: % is scaled to controls: 0 for no effect and ±100 for the full control effect; nearly all actives have a fitted effect of over 60% in size
#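 First, the protein-peptide complex forms for 30 min at room temperature (L3MBTL1 50 nM, biotinylated H3K9me1 peptide 75 nM). Next, compounds are pin-transferred and incubated 30 min. Finally, AlphaScreen beads are added and read after 30 min.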
# BAZ2B block – BAZ2B (human) inhibition | Potency, µM (series often up to 114 µM), without a hit: at the highest dose activity change, negative = inhibition, hits mostly inhibitors | AlphaScreen BAZ2B-H3K14Ac peptide displacement | hit rate 4.4% among 360,000 | AID 504333 | Q9UIF8; also: % is scaled to controls: 0 for no effect and ±100 for the full control effect; nearly all actives have a fitted effect of over 60% in size
# Target sequence (Q9UIF8 whole entry, looked up): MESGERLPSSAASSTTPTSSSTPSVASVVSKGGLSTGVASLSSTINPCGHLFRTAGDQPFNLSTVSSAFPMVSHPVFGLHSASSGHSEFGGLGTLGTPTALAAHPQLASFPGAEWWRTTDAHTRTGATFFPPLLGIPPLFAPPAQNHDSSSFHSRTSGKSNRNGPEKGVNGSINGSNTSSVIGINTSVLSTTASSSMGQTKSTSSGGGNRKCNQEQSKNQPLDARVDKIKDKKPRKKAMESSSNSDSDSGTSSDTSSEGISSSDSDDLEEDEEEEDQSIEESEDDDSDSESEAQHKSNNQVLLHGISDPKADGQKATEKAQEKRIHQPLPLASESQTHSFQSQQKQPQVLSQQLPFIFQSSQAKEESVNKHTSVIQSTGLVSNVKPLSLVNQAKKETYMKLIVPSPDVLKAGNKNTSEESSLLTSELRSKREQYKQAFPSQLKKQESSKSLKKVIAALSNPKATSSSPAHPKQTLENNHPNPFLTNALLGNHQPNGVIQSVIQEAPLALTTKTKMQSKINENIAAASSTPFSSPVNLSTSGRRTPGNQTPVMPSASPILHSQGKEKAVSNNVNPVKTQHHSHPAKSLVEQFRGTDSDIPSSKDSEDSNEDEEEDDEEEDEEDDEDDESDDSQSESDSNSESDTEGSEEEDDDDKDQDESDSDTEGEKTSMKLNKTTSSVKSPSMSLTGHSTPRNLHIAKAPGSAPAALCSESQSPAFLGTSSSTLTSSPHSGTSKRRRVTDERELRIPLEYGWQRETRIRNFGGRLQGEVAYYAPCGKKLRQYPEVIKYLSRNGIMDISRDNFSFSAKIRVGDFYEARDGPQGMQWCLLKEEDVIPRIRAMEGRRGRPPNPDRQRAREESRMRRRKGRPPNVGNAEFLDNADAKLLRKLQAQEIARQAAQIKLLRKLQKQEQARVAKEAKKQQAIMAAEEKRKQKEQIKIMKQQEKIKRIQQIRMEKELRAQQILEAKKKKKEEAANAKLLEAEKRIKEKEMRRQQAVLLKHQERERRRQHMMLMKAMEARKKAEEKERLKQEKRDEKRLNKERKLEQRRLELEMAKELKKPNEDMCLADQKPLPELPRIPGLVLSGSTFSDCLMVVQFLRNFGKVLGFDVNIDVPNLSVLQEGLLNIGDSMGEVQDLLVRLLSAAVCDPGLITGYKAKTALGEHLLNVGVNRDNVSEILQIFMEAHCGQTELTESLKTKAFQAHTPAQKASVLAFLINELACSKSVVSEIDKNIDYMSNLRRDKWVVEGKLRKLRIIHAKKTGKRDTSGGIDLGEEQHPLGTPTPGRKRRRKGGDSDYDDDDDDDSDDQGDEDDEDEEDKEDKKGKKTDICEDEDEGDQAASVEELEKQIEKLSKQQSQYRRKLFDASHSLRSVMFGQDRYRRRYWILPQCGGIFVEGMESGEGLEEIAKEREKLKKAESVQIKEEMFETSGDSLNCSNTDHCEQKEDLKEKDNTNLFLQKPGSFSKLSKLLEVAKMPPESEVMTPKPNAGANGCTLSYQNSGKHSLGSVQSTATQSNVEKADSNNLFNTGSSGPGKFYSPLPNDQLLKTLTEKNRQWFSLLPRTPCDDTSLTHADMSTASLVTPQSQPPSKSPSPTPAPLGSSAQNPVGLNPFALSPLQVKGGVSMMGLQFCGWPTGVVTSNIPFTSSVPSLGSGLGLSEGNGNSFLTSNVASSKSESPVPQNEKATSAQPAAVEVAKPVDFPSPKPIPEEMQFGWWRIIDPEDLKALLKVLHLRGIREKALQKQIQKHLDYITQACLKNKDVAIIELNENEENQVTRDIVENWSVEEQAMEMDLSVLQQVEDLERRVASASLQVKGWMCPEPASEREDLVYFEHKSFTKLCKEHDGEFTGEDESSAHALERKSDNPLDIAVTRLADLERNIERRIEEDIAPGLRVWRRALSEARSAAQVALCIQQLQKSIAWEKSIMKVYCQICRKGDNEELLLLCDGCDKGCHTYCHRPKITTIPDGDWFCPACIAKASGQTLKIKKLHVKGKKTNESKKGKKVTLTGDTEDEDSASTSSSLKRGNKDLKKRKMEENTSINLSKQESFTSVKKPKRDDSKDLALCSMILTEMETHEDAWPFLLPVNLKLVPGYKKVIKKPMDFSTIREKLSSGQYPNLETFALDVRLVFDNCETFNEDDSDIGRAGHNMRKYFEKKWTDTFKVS
#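 BAZ2B 50 nM plus b-H3(5-23)K14Ac 50 nM, PBS pH 7.4/0.01% Tween-20, 30 min RT; compound added (max 110 uM), 30 min RT; streptavidin donor/Ni-chelate acceptor beads 10 ug/mL final, 20 min dark; AlphaScreen read.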
# G9a inh – G9a (human) methyltransferase inhibition; Q96KQ7; G9a H3K9 monomethylation, AlphaScreen, 2 h; Potency, µM (top dose mostly 102 µM), for inactives: at the highest dose activity, negative = inhibition, usual class: inhibitors; hit rate 8.8% among 350,000; AID 504332; also: % is scaled to controls: 0 for no effect and ±100 for the full control effect; nearly all actives have a fitted effect of over 75% in size
#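 Chemiluminescent proximity detection of H3K9 monomethylation, read after 10 min bead incubation in the dark. Reaction: 20 nM G9a, 500 nM biotin-H3K9 peptide, 20 uM SAM cofactor, 2 h, room temperature, following 15 min enzyme-compound preincubation.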
# HP1b binding inh – inhibitors of HP1-beta chromodomain binding to methylated histone tails. P83916. AlphaScreen HP1-beta / biotin-H3K9me3 peptide binding. Potency, µM (titrated, usually from 114 µM), for inactives: at the highest dose activity change, negative = inhibition, hits mostly inhibitors. hit rate 0.56% among 390,000; also: nearly all actives have a fitted effect of over 70% in size
#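 AlphaScreen: HP1-beta (50 nM) preformed 30 min with biotin-H3(1-18)K9me3 peptide (50 nM) in PBS pH 7.4, 0.01% Tween-20. Compound added for 30 min at RT, then streptavidin donor/nickel chelate acceptor beads (10 ug/mL) for 30 min.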
# JMJD2A Tudor – blocks the human JMJD2A Tudor domain | hit rate 4.4% among 390,000 | Potency, µM (top dose mostly 114 µM), for the others: at the highest dose activity change, negative = inhibition, usual class: inhibitors | O75164 | AlphaScreen JMJD2A-Tudor / H3K4me3 peptide binding; also: % is scaled to controls: 0 for no effect and ±100 for the full control effect; nearly all actives have a fitted effect of over 50% in size
# Starred values were filed as active, the others as inactive; ? = inconclusive; · = no result given; [ ] = dose if it differs, or a comment. Calls follow the shape of the dose curve; as a rule, active = well fitted inhibition curve with a large enough effect; inconclusive = small, poorly fitted or top-dose-only effect; inactive = no such curve, though single readings can be large or run the other way. Potency is read from the fitted curve at half-maximal effect.
SMILES,L3MBTL1 block,BAZ2B block,G9a inh,HP1b binding inh,JMJD2A Tudor
Cc1cc2c(s1)c1cnn(Cc3c(F)ccc(F)c3Cl)c(=O)c1n2C,·,·,·,·,-29%
Cc1cc2oc(=O)cc(CN3CCCCC3C)c2cc1C (configuration not stated),·,1%,50µM*,-8%,-13%
O=[N+]([O-])c1ccccc1-c1ccc(C(=S)N2CCCCC2)o1,?,25µM*,20µM*,50µM*,45µM*
COC(=O)C1=C(C)N(Cc2ccccc2)C(=NCc2ccc(OC)cc2)N[C@H]1c1ccccc1,1%,?,·,-7%,?
O=C(CCCC(=O)N1CCCc2ccccc21)N1CCCc2ccccc21,6%,10%,21%,27%,-9%
S=c1[nH]nc(C2CCCCC2)n1/N=C/c1ccc(Br)cc1,·,-3%,10µM*,19%,-2%
CC(C)(C)c1ccc(OCCOCCn2c(-c3ccc(Cl)cc3)nc3ccccc3c2=O)cc1,·,9%,?,37%,0%
CCC(C)(C)NC(=O)C(c1ccc(OC)cc1)N(C(=O)CCC(=O)Nc1cc(C)on1)c1ccc2c(c1)OCO2 (configuration not stated),·,-5%,22%,37%,-7%
C#CCOCCOCCOCCNc1nc(N2CCN(C(=O)CCCCCCCCCCNC(=O)[C@@H](CCSC)n3cc(CCO)nn3)CC2)nc(N2CCN(C(=O)CCCCCCCCCCNC(=O)[C@H]([C@@H](C)CC)n3cc(CCCCN=C(N)N)nn3)CC2)n1,-12%,50µM*,2%[2.33 µM],?,40µM*
COc1cccc(-c2nnc(SCC(=O)N(C)C3CCCCC3)o2)c1,·,-2%,3%[59 µM],53%,-4%
Brc1cccc(OCCCCN2CCCCC2)c1,-9%,?,7.1µM*,?,50µM*
O=S(=O)(Nc1cc(Br)cc2cccnc12)c1cccc2ccccc12,·,·,·,35%,-21%
Cn1ccc2c(OCC(=O)NCc3ccccc3Cl)cccc2c1=O,·,-2%,-1%[59 µM],35%,6%
COc1ccccc1/C=C/c1nc(S(=O)(=O)c2ccccc2)c(N(C)C)o1,·,71µM*,35µM*,69%,?
O=C1c2ccccc2C(=O)N1c1cccc(-c2csc(Nc3ccc4c(c3)OCO4)n2)c1,-30%,?,8.9µM*,·,·
S=C(c1ccc(-c2cc(Cl)ccc2Cl)o1)N1CCOCC1,-24%,35µM*,8.9µM*,18µM*,?
CCOC(=O)C(=CNNc1c(C)csc1C(=O)OC)C(=O)OCC,-8%,-22%,8.9µM*,43%,-20%
CC(NC(=O)/C(C#N)=C/c1ccc(OCC(=O)O)cc1)c1ccccc1 (configuration not stated),-10%,5%[57.1 µM],·,25%,-13%
CCc1cccc(NC(=O)c2ccc(CNS(=O)(=O)c3ccc4c(c3)C(C)(C)C(=O)N4C)cc2)c1,·,-4%,-3%[59 µM],25%,5%
O=C(NCCCN1CCOCC1)c1ccc2c(=O)n(Cc3cccc(Br)c3)c(=S)[nH]c2c1,·,-24%,35µM*,?,?
O=C(c1cccs1)N1CCc2c([nH]c3ccccc23)C1c1ccccn1 (configuration not stated),-8%,?,45µM*,-1%,?
COC(=O)COc1ccccc1C(N)=O,·,8%,20%,44%,14%
COc1cccc(C2C(=O)c3ccccc3C2=O)c1,-3%,-28%,50µM*,26%,2%
O=C(O)/C=C/c1cn(Cc2ccccc2)nc1-c1cccnc1,·,-38%,·,29%,-12%
C=CCc1ccc(OCCCNC2CCCC2)c(OC)c1,·,·,·,?,79µM*
SMILES,L3MBTL1 block,BAZ2B block,G9a inh,HP1b binding inh,JMJD2A Tudor
COCCSc1ccccc1C(=O)Nc1ccccc1C(C)C,-3%,-20%,5µM*,18%,-17%
CCN1CCN(c2nc3c(S(=O)(=O)c4ccc(Br)cc4)nnn3c3ccsc23)CC1,·,-2%,10%[59 µM],62%,-10%
CC(C)(C)NC(=O)[C@@H]1CC[C@@H]2[C@@H]3CC[C@@H]4NC(=O)C=C[C@@]4(C)[C@H]3CC[C@]21C,·,·,21%[21.5 µM],·,·
CC#C[C@@]1(O)CC[C@H]2[C@@H]3CCC4=CC(=O)CCC4=C3[C@H](c3ccc(N(C)C)cc3)C[C@]21C,·,·,5µM*,·,·
O=C(CSc1nc2c([nH]c3ccccc32)c(=O)n1-c1ccccc1)N1CCc2ccccc21,·,6%,16%[59 µM],15%[57 µM],1%
COc1cccc(CN2CC(C(=O)N(C)CC3CCOCC3)CCC2=O)c1 (configuration not stated),·,5%,·,16%,4%
COc1ccc(-n2cc(C(=O)O)c(=O)cc2C)cc1,-6%,?,45µM*,-3%,?
COc1cc(/C=C2\SC(=O)N(c3ccc(Cl)cc3)C2=O)cc([N+](=O)[O-])c1O,?,7.1µM*,7.9µM*,?,7.9µM*
COc1cc2[nH]c(Cl)c([N+](=O)[O-])c2cc1OC,·,56µM*,?,-18%,?
O=C(CN(C(=O)CCC(=O)Nc1ccccn1)c1ccc(F)cc1)NCCc1ccccc1,·,-1%,1%[59 µM],19%,-4%
CCN(CC)CCN(C(=O)c1ccc2c(c1)CCCC2)c1nc2c(C)cccc2s1,·,?,35µM*,28%,?
COCCCNC(=S)NNC(=S)NCCCOC,9%,-17%,8.9µM*,-25%,13µM*
COc1ccc(C(=O)c2ccccc2)c(OCC(=O)NC2CC2)c1,4%,1%,·,31%,-1%
Cc1cc2c(s1)c1cnn(Cc3cccc(Cl)c3F)c(=O)c1n2C,·,·,·,·,-7%
Cc1ccc(CN(C(=O)COc2ccccc2[N+](=O)[O-])c2ccccn2)cc1,·,?,-2%[59 µM],8%,-25%
Cc1c(N=CC=Nc2c(C)n(C)n(-c3ccccc3)c2=O)c(=O)n(-c2ccccc2)n1C,8%,-3%,-9%[59 µM],·,·
Cn1c(O)c(N=NC(=S)Nc2ccccc2F)c2cc(S(=O)(=O)N3CCOCC3)ccc21,·,4%,32µM*,-4%,?
COc1cccc(/C=C/c2nc(S(=O)(=O)c3ccccc3)c(N(C)C)o2)c1,·,-4%,-18%,26%,-4%
O=[N+]([O-])c1ccccc1/C=C/C=N/n1c(-c2ccco2)n[nH]c1=S,-17%[2.29 µM],?,-131%,-15%,22µM*
CCOC(=O)CSc1nnc(CNC(=O)c2cccs2)n1-c1cccc(C)c1,-1%,0%,-9%[12.7 µM],27%,1%
CSc1ccccc1NC(=O)C1CCCO1 (configuration not stated),8%,12%,16µM*,7%,-16%
Cc1cc(C)cc(NC(=O)C(=O)NCC(c2ccc3c(c2)OCO3)N2CCN(C)CC2)c1 (configuration not stated),·,-21%,-5%[59 µM],19%[57 µM],-12%
